In all, about 18,000 sequences were measured (“TetR repression strength (sort-seq, GFP reporter)”: median about 0.23, highest 2% from about 0.68 on). This is one part of a sample in which the highest values are shown more often than they occur.

Sequence of TetR (class B, Tn10) (P04483 whole entry): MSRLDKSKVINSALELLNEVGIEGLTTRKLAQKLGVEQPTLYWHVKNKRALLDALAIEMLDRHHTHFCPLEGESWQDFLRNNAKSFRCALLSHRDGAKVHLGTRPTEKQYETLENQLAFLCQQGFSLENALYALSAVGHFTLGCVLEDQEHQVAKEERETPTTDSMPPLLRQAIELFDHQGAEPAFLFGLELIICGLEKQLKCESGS

In this assay the target is TetR (class B, Tn10) (UniProt P04483). Description: TetR repression strength (sort-seq, GFP reporter) (relative to tetO2 = 1); higher = stronger repression. Conditions: E. coli. In a few lines:
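Escherichia coli SIG10-MAX cells carried a low-copy plasmid library in which eight operator positions were randomized between a constitutive promoter and sfGFP, and TetR was expressed constitutively. After 5 h of growth at 37 °C in LB with 50 µg/mL chloramphenicol, 10^6 cells were FACS-sorted into 13 fluorescence bins, and each bin was Illumina-sequenced. Repression strength was the top bin index plus one minus the read-weighted mean bin, divided by the value for the unaltered operator. Across three independent transformations, only library members with ≥30 reads in every replicate and a CV ≤0.5 were averaged.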
TCCCGTCAAGTGCATGAGA yielded a TetR repression strength of 0.315.

In turn, TCCCGTGTAGTTCTGGAGA yielded a TetR repression strength of 0.189.

With TCCCGTCTAGTTCTGGAGA, the TetR repression strength was found to be 0.687.

TCCCCTGGAGTTTGGGAGA showed a TetR repression strength of 0.286.

TCCCTGATAGTTTTCGAGA: the TetR repression strength worked out at 0.301.

Sequence TCCCTAACAGTAATAGAGA gave a TetR repression strength of 0.569.

With TCCCTATCAGTCGCCGAGA, the TetR repression strength turned out to be 0.455.

Take TCCCAACAAGTGAATGAGA: the TetR repression strength turned out to be 0.336.

TCCCTCGAAGTGCTTGAGA yielded a TetR repression strength of 0.406.

Sequence TCCCGGCGAGTGGGGGAGA yielded a TetR repression strength of 0.193.

TCCCGTGTAGTTGCAGAGA: the TetR repression strength came out at 0.976.

Turning to TCCCTTCTAGTTTTTGAGA, the TetR repression strength came out at 0.415.

TCCCGATAAGTGATAGAGA displayed a TetR repression strength of 0.733.

TCCCGGGCAGTGATAGAGA displayed a TetR repression strength of 0.571.

On to TCCCGGGGAGTGCTGGAGA, for which the TetR repression strength was found to be 0.359.

For the sequence TCCCCCCCAGTCTAGGAGA, the TetR repression strength is 0.8.

Take TCCCGGCTAGTCGTTGAGA: the TetR repression strength stood at 0.89.

For the sequence TCCCAAGCAGTGAAAGAGA, the TetR repression strength was 0.367.

TCCCCAGTAGTTGGTGAGA came in with a TetR repression strength of 0.114.

Turning to TCCCGTAGAGTATACGAGA, the TetR repression strength was determined as 0.126.

In turn, TCCCGTCGAGTTTTTGAGA came in with a TetR repression strength of 0.363.

In the case of TCCCCGCGAGTTGTAGAGA, the TetR repression strength came out at 0.0957.

Regarding TCCCGTGAAGTGAGCGAGA, the TetR repression strength worked out at 0.888.

The sequence TCCCGCGAAGTTGTTGAGA returned a TetR repression strength of 0.112.

For TCCCGTTCAGTGCTAGAGA, the TetR repression strength was 0.681.

Sequence TCCCATTGAGTTGCTGAGA returned a TetR repression strength of 0.153.

On to TCCCTAGCAGTAGTAGAGA, for which the TetR repression strength is 0.681.

In turn, TCCCCAGGAGTGATAGAGA yielded a TetR repression strength of 0.339.

On to TCCCGGGCAGTGGGGGAGA, for which the TetR repression strength is 0.347.

TCCCGGTGAGTGGACGAGA returned a TetR repression strength of 0.496.

In the case of TCCCTGCTAGTGGCAGAGA, the TetR repression strength stood at 0.119.

On to TCCCTCGAAGTAGAAGAGA, for which the TetR repression strength came out at 0.297.

In turn, TCCCTATCAGTTACTGAGA returned a TetR repression strength of 0.698.

Turning to TCCCTCGGAGTTGGTGAGA, the TetR repression strength worked out at 0.237.

TCCCGTCTAGTTTGCGAGA showed a TetR repression strength of 0.277.

Regarding TCCCGGGTAGTTACTGAGA, the TetR repression strength was 0.123.

Sequence TCCCTCCCAGTCGCGGAGA showed a TetR repression strength of 0.291.

TCCCTATGAGTGGGCGAGA displayed a TetR repression strength of 0.164.

Take TCCCCCCGAGTAAGTGAGA: the TetR repression strength was determined as 0.278.

As for TCCCTCACAGTGGGGGAGA, the TetR repression strength stood at 0.189.

For the sequence TCCCGTGCAGTAAACGAGA, the TetR repression strength worked out at 0.326.

TCCCTATCAGTGAATGAGA returned a TetR repression strength of 0.781.

Consider TCCCTAGCAGTGAGAGAGA, for which the TetR repression strength amounted to 0.376.

In the case of TCCCACCCAGTATCAGAGA, the TetR repression strength was found to be 0.2.

TCCCTTCTAGTCCTCGAGA registered a TetR repression strength of 0.421.

In the case of TCCCGTTTAGTGGGTGAGA, the TetR repression strength was 0.306.

For the sequence TCCCGGGTAGTCCGGGAGA, the TetR repression strength is 0.112.

On to TCCCAGCAAGTATGGGAGA, for which the TetR repression strength came out at 0.71.

TCCCTATCAGTGACCGAGA came in with a TetR repression strength of 0.944.

The sequence TCCCTAGGAGTGCTGGAGA had a TetR repression strength of 0.382.

TCCCCTGTAGTGTGCGAGA: the TetR repression strength was 0.297.

As for TCCCGGGTAGTGGTGGAGA, the TetR repression strength stood at 0.277.

With TCCCAAGGAGTGGTAGAGA, the TetR repression strength was determined as 1.18.

Turning to TCCCTTCCAGTTACCGAGA, the TetR repression strength came out at 0.351.

As to TCCCGAGCAGTGCTAGAGA, the TetR repression strength worked out at 0.661.

TCCCTGAGAGTGCTGGAGA returned a TetR repression strength of 0.564.

The sequence TCCCGGTCAGTCCTCGAGA came in with a TetR repression strength of 0.15.

On to TCCCTATCAGTGTCAGAGA, for which the TetR repression strength was determined as 0.958.

In turn, TCCCGTTCAGTTTGTGAGA registered a TetR repression strength of 0.145.

TCCCTATAAGTCGTAGAGA had a TetR repression strength of 0.503.

With TCCCTGCTAGTGATAGAGA, the TetR repression strength was determined as 0.638.

TCCCCACAAGTTCGGGAGA showed a TetR repression strength of 0.0657.

For the sequence TCCCCAAGAGTCGACGAGA, the TetR repression strength is 0.264.

As for TCCCTTTCAGTAGAGGAGA, the TetR repression strength is 1.01.

Regarding TCCCCGAGAGTGAGGGAGA, the TetR repression strength is 0.129.

In turn, TCCCTATTAGTGATAGAGA came in with a TetR repression strength of 0.878.

As for TCCCACTTAGTGACAGAGA, the TetR repression strength was determined as 0.396.

TCCCCAGGAGTCGGCGAGA returned a TetR repression strength of 0.237.

In turn, TCCCGTCTAGTGTTTGAGA yielded a TetR repression strength of 0.371.

For the sequence TCCCACCGAGTACGGGAGA, the TetR repression strength was found to be 0.135.

Sequence TCCCCAATAGTTAGGGAGA gave a TetR repression strength of 0.699.

TCCCGGATAGTGTCGGAGA came in with a TetR repression strength of 0.141.

For the sequence TCCCGAAGAGTGTTGGAGA, the TetR repression strength is 0.268.

Regarding TCCCTAACAGTTACTGAGA, the TetR repression strength turned out to be 0.297.

Consider TCCCATGTAGTCCTGGAGA, for which the TetR repression strength came to 0.341.

The sequence TCCCAAGAAGTTGCGGAGA came in with a TetR repression strength of 0.21.

In turn, TCCCGAGGAGTCGGCGAGA gave a TetR repression strength of 0.0782.

Take TCCCGAGTAGTTAACGAGA: the TetR repression strength amounted to 0.857.

On to TCCCTCGCAGTGGATGAGA, for which the TetR repression strength is 0.323.

In turn, TCCCAGGTAGTGGCGGAGA registered a TetR repression strength of 0.176.

Sequence TCCCACGGAGTGGTGGAGA came in with a TetR repression strength of 0.11.

As for TCCCTCTAAGTGTCCGAGA, the TetR repression strength turned out to be 0.512.

In turn, TCCCCCTGAGTAGTAGAGA yielded a TetR repression strength of 0.207.

The sequence TCCCTATGAGTACCAGAGA gave a TetR repression strength of 0.857.

Take TCCCAACAAGTGAGTGAGA: the TetR repression strength came to 0.42.

Regarding TCCCGGGCAGTCCTCGAGA, the TetR repression strength was 0.909.

As to TCCCTGTGAGTTCGAGAGA, the TetR repression strength was found to be 0.719.

With TCCCACTCAGTGCCAGAGA, the TetR repression strength was 0.287.

Sequence TCCCCGCAAGTTGATGAGA yielded a TetR repression strength of 0.85.

The sequence TCCCCAGTAGTCTGAGAGA had a TetR repression strength of 0.0196.

Sequence TCCCGGCGAGTGGTAGAGA displayed a TetR repression strength of 0.306.

TCCCACATAGTTTAAGAGA registered a TetR repression strength of 0.187.

TCCCGTGAAGTACGCGAGA: the TetR repression strength worked out at 0.217.

Turning to TCCCGTCCAGTGCTTGAGA, the TetR repression strength is 0.915.

In the case of TCCCGCGTAGTGGTGGAGA, the TetR repression strength was determined as 0.256.

Turning to TCCCTAGTAGTTGGTGAGA, the TetR repression strength stood at 0.177.

On to TCCCCGACAGTTGCGGAGA, for which the TetR repression strength came to 0.0545.

With TCCCTAGCAGTGATCGAGA, the TetR repression strength is 0.659.

For the sequence TCCCCTGTAGTTGTCGAGA, the TetR repression strength amounted to 0.123.

TCCCACCCAGTCAATGAGA: the TetR repression strength is 0.783.

TCCCAGTGAGTGTCGGAGA yielded a TetR repression strength of 0.183.

On to TCCCTAGTAGTACGCGAGA, for which the TetR repression strength came out at 0.0159.

TCCCGAGAAGTCGCGGAGA: the TetR repression strength is 0.0355.

Sequence TCCCTGCAAGTACCTGAGA displayed a TetR repression strength of 0.308.

As to TCCCGTCAAGTGGATGAGA, the TetR repression strength is 0.109.

Regarding TCCCAATGAGTTCGTGAGA, the TetR repression strength amounted to 0.

TCCCGGCGAGTAGAAGAGA yielded a TetR repression strength of 0.418.

For TCCCCAACAGTCTTGGAGA, the TetR repression strength is 0.692.

As to TCCCCAGGAGTATCGGAGA, the TetR repression strength stood at 0.

The sequence TCCCGTATAGTCTGGGAGA came in with a TetR repression strength of 0.198.

In turn, TCCCTGGAAGTAATCGAGA had a TetR repression strength of 0.241.

As to TCCCGGAAAGTTGTGGAGA, the TetR repression strength is 0.275.

Consider TCCCGGTTAGTCTTGGAGA, for which the TetR repression strength was determined as 0.317.

For TCCCAGTTAGTTGAGGAGA, the TetR repression strength was found to be 0.231.

As to TCCCTCTCAGTGATGGAGA, the TetR repression strength was 0.546.

TCCCGGTCAGTGACCGAGA gave a TetR repression strength of 0.715.

Turning to TCCCTGTTAGTTGTCGAGA, the TetR repression strength was 0.341.

In turn, TCCCTGGTAGTTAGTGAGA gave a TetR repression strength of 0.141.

In turn, TCCCCGCCAGTGACCGAGA had a TetR repression strength of 0.207.

Regarding TCCCCTCGAGTTGGGGAGA, the TetR repression strength came out at 0.121.

With TCCCTTGCAGTTATAGAGA, the TetR repression strength is 0.461.

The sequence TCCCTTTCAGTTTTGGAGA showed a TetR repression strength of 0.151.

The sequence TCCCCGTAAGTACAGGAGA yielded a TetR repression strength of 0.368.

In turn, TCCCGTTTAGTAGTTGAGA yielded a TetR repression strength of 0.028.

TCCCGGGGAGTTGTGGAGA returned a TetR repression strength of 0.215.

TCCCAGCCAGTTATGGAGA showed a TetR repression strength of 0.169.

Turning to TCCCGAGCAGTGAAAGAGA, the TetR repression strength turned out to be 0.755.

TCCCGATAAGTCAGTGAGA displayed a TetR repression strength of 0.747.

For TCCCTGAAAGTATACGAGA, the TetR repression strength amounted to 0.205.

As for TCCCCATCAGTGAGCGAGA, the TetR repression strength was 0.19.

TCCCGGTCAGTGGTCGAGA registered a TetR repression strength of 0.633.

TCCCTATGAGTAAAAGAGA: the TetR repression strength was 0.24.

(Values after a collection of fitness landscapes (doi:10.1038/s41467-024-54723-y).)
